Drawing on PubChem BioAssay (EPA / NIEHS), this text covers outcome and AC50 for 40 compounds.

The structures appear in SMILES notation. Activity calls are given as the source filed them. The calls were made as follows: active = hit-call score of the fitted dose curve at least 0.9, where 1 is the maximum; inactive = score below 0.9.

The experiment can be described thus: CCTE_Padilla_ZF_Score.Blood_pooling: CCTE's 144 Hour Post-fertilization zebrafish Assay Score for Blood Pooling, Padilla Lab (AID 2284415). As for the experimental part: CCTE_Padilla_ZF_Phenotype_Score is a whole embryo, multiplexed assay using zebrafish ova exposed for 144 hours post fertilization on a 96-well plate.CCTE_Padilla_ZF_Score.Blood_pooling is one of one assay component(s) measured or calculated from the CCTE_Padilla_ZF_Phenotype_Score assay. It is designed to make measurements of zebrafish development as detected with brightfield microscopy of developing zebrafish embryos.Data from the assay component CCTE_Padilla_ZF_Score.Blood_pooling was analyzed into 1 assay endpoints. This assay endpoint, CCTE_Padilla_ZF_Score.Blood_pooling, was analyzed in the positive analysis fitting direction relative to DMSO as the negative control and baseline of activity. Using a type of viability reporter, gain-of-signal activity can be used to understand changes in developmentals as they relate to the whole embryo. To generalize the intended target to other relatable targets, this assay endpoint is annotated to the zebrafish development intended target family, where the subfamily is swim bladder morphogenesis.
Zebrafish husbandry: Wild type adult zebrafish (Danio rerio; undefined outbred stock obtained from Aquatic Research Organisms, Hampton, NH, 03842) were housed in an AAALAC-approved animal facility at 28C with a 14:10 h light: dark cycle (lights on at 08:30 h). Adult fish (2-3 females per male; density = 15-20 adults per tank) were kept in one of several 9-liter (L) flow-through colony tanks (Aquaneering Inc., San Diego, CA). All adults in a colony tank were placed in a 2 L (static) breeding tank (Aquatic Habitats, Apopka, FL) one hour prior to light onset. Typically, adults from two to three colony tanks were mated on the same day. Two hours after light onset the adults were returned to the colony tank. All embryos were gathered from each breeder tank, pooled, and placed in a 28C water bath for 2 h, followed by two washes with 0.06% bleach (v/v) in 10% Hanks' Balanced Salt Solution (13.7 mM NaCl 0.54 mM KCl, 25 uM Na2HPO4, 130 uM CaCl2 100 um MgSO4 and 420 um NaHCO3,), hereafter referred to as Hanks' solution, for 5 min in order to remove any residual bacteria or fungi. Immediately following washing, the embryos were examined, and healthy embryos were separated from dead or unfertilized eggs and moved into fresh Hanks'. Chemical exposures: Zebrafish embryos were exposed in 96-well plates. Between 6- and 8-hours post fertilization (hpf), healthy embryos (with chorions) were transferred, one embryo per well, into 96 well (0.5 mL) microtiter plates (Cell Culture-Treated, Flat-Bottom Microplate 96 well [Corning Costar, Kennebunk, ME; Cat 09-761-145]) filled with 200 uL of Hanks' solution. A random number generator was used to assign the order in which the rows of embryos were plated in 96 well plates each week. After plating, the embryos were dosed with 0.8 uL of the chemical dosing solution then immediately sealed with AlumaSeal II (Excel Scientific Inc, Victorville, CA) to prevent volatilization of the chemicals, and then placed in a leakproof secondary container. These containers were placed in an incubator maintained on a 14:10 h light: dark cycle at 26C for rearing. On 5 dpf, live larvae were gently moved out of the plate with test chemicals and into a new 96 well mesh plate (Millipore Corp., Bedford, MA) with just the Hanks' solution. Once within the mesh well plate, the animals were rinsed with 400 uL of fresh Hanks' three times, and then the plates were covered with a non-adhesive material (Microseal A, BioRad, Hercules, CA), plate lid added, and then plate sides wrapped in Parafilm (PM992, Bermis Company, Neenah, WI), and returned to the incubator. […]
Turning to `OCC(F)(F)C(F)(F)C(F)(F)C(F)(F)C(F)(F)C(F)(F)CO`, the outcome was inactive.
Still for that read-out and setting: with `NCC(F)(F)C(F)(F)C(F)(F)C(F)(F)C(F)(F)C(F)(F)C(F)(F)C(F)(F)F` the entry was “inactive”; with `O=C(F)C1(F)C(F)(F)C(F)(F)C(F)(F)C(F)(F)C1(F)F`, “inactive”.
Still for that read-out and setting: with `NS(=O)(=O)C(F)(F)C(F)(F)C(F)(F)C(F)(F)C(F)(F)C(F)(F)F` the entry was “inactive”; with `C=CC(=O)OCCC(F)(F)C(F)(F)C(F)(F)C(F)(F)F`, “inactive”.
Turning to `O=S(=O)(OCC(F)(F)F)C(F)(F)C(F)(F)C(F)(F)C(F)(F)F`, the AC50 is 33.3 µM (active).
For the compound `CNS(=O)(=O)C(F)(F)C(F)(F)C(F)(F)C(F)(F)C(F)(F)C(F)(F)C(F)(F)C(F)(F)F`, the compound was classed as inactive.
The same measure, in the same setting: to `O=C(O)CCC(F)(F)C(F)(F)C(F)(F)C(F)(F)C(F)(F)C(F)(F)C(F)(F)F` belongs “inactive”; to `OCC(F)(F)C(F)(F)C(F)(F)C(F)(F)C(F)(F)C(F)(F)C(F)(F)C(F)(F)CO`, “inactive”.
Still for that read-out and setting: to `C=CC(=O)OCC(F)(F)C(F)(F)C(F)(F)C(F)(F)C(F)(F)C(F)(F)C(F)(F)C(F)F` belongs “inactive”; to `O=C(O)C(F)(F)C(F)(F)C(F)(F)C(F)(F)C(F)(F)C(F)(F)C(F)F`, “inactive”.
On the same count and under the same terms, to `O=C(Cl)C(F)(F)C(F)(F)C(F)(F)C(F)(F)C(F)(F)C(F)(F)F` belongs “inactive”; to `O=C(O)C(F)(F)C(F)(F)C(F)(F)OC(F)(F)F`, “inactive”; to `OCCCCC(F)(F)C(F)(F)C(F)(F)C(F)(F)F`, “inactive”.
As for `OCC(F)(F)C(F)(F)C(F)(F)CO`, the call was inactive.
Still for that read-out and setting: with `CN(C(=O)C(F)(F)C(F)(F)C(F)(F)F)[Si](C)(C)C` the entry was “inactive”.
On the same count and under the same terms, to `NC(=O)C(F)(F)C(F)(F)C(F)(F)C(F)(F)C(F)(F)C(F)(F)C(F)(F)F` belongs “inactive”; to `O=S(=O)(O)CCC(F)(F)C(F)(F)C(F)(F)C(F)(F)C(F)(F)C(F)(F)C(F)(F)C(F)(F)F`, “inactive”.
The same measure, in the same setting: to `NC(=O)C(F)(F)C(F)(F)C(F)(F)F` belongs “inactive”.
`CCN(CCO)S(=O)(=O)C(F)(F)C(F)(F)C(F)(F)C(F)(F)C(F)(F)C(F)(F)C(F)(F)C(F)(F)F`: the outcome was inactive.
With `COC(F)(C(F)F)C(F)(F)F` (stereo not given), the result was inactive.
Consider `O=C(O)CCC(F)(F)C(F)(F)C(F)(F)F`, for which the call was inactive.
The same measure, in the same setting: with `NC(=O)C(F)(F)C(F)(F)C(F)(F)C(F)F` the entry was “inactive”; with `O=S(=O)(O)CCC(F)(F)C(F)(F)C(F)(F)C(F)(F)F`, “inactive”.
Same read-out and setting: to `C=CC(=O)OCC(F)(F)C(F)(F)C(F)(F)COC(=O)C=C` belongs “inactive”; to `O=C(O)C(F)(F)OC(F)(F)C(F)(F)OC(F)(F)C(F)(F)OC(F)(F)F`, “inactive”; to `OC(O)C(F)(F)C(F)(F)F`, “inactive”.
The same measure, in the same setting: to `O=C(O)C(F)(F)C(F)(F)C(F)(F)C(=O)O` belongs “inactive”; to `O=C(O)C(F)(F)C(F)(F)C(F)(F)OC(F)(C(F)(F)F)C(F)(F)F`, “inactive”.
For `CCOC(=O)CC(=O)C(F)(F)C(F)(F)F`, the compound was called inactive.
In the case of `O=C(Cl)C(F)(F)C(F)(F)C(F)(F)C(F)(F)C(F)(F)C(F)(F)C(F)(F)F`, the compound was classed as inactive.
For `NCC(F)(F)C(F)(F)C(F)(F)C(F)(F)C(F)(F)C(F)(F)F`, the outcome was inactive.
Turning to `OCC(O)CC(F)(F)C(F)(F)C(F)(F)C(F)(F)F` (stereo not given), the outcome was inactive.
Take `C[Si](Cl)(Cl)CCC(F)(F)C(F)(F)C(F)(F)C(F)(F)C(F)(F)C(F)(F)F`: the call was inactive.
Same read-out and setting: with `FC(F)(F)C(F)(F)C(F)(F)C(F)(F)C(F)(F)C(F)(F)C(F)(F)CCI` the entry was “inactive”; with `NC(O)(C(F)(F)F)C(F)(F)F`, “inactive”.
The same measure, in the same setting: with `O=S(=O)(Cl)C(F)(F)C(F)(F)C(F)(F)C(F)(F)C(F)(F)C(F)(F)C(F)(F)C(F)(F)F` the entry was “inactive”.
On to `OCC(O)CC(F)(F)C(F)(F)C(F)(F)C(F)(F)C(F)(F)C(F)(F)C(F)(F)C(F)(F)F` (stereo not given), for which the compound was classed as inactive.
Still for that read-out and setting: to `C=C(C)C(=O)OCC(F)(F)C(F)(F)C(F)(F)C(F)F` belongs “inactive”; to `CO[Si](C)(CCC(F)(F)C(F)(F)C(F)(F)C(F)(F)C(F)(F)C(F)(F)F)OC`, “inactive”.

The term AC50 denotes the midpoint of the concentration-response curve, whichever way the signal moves.
